In the supplement of paper PMC3334620:
The full ranking holds about 33,000 sequences; the median of “E-score (-0.5 to 0.5)” is about -0.012, and the highest 2% start at about 0.29. The sample as a whole holds a higher share of the highest values than the screen did.

Each sequence was assayed against T1, Ybr033w (UniProt P38073) (assay: PBM E-score (8-mer binding enrichment) (E-score (-0.5 to 0.5)); higher = stronger / more preferred TF binding). Conditions: protein concentration: 200 nM; construct: GST-full length.
T1 sequence: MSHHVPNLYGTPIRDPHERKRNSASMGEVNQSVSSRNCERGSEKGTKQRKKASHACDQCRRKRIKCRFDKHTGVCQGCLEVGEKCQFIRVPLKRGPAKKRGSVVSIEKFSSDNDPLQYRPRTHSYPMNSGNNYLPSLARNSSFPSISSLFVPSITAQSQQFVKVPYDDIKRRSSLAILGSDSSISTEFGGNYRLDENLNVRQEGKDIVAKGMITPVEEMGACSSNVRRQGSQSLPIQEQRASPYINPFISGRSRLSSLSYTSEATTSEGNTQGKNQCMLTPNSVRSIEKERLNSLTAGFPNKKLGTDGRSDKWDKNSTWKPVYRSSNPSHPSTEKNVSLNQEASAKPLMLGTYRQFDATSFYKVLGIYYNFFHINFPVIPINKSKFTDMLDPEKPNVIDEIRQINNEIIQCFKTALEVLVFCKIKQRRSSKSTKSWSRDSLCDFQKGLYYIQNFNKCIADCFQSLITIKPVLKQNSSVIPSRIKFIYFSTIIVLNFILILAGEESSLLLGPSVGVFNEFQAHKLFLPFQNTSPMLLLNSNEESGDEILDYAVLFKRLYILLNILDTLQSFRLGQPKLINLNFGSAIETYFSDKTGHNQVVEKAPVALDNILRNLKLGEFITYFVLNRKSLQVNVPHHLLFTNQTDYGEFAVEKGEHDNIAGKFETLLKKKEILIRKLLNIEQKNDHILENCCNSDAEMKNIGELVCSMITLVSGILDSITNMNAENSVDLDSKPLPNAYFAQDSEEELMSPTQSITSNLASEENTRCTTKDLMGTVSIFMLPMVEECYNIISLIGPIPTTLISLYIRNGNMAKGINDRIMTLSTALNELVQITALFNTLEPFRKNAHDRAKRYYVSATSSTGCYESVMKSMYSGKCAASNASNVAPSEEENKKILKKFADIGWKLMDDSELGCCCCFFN
Experimental: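 Universal 'all 10-mer' protein binding microarrays (Agilent AMADID 015681) probed with GST-tagged S. cerevisiae TFs (full-length or DBD) made by in vitro transcription/translation (PURExpress), about 100-200 nM. Bound TF was detected with fluorescent anti-GST. Each ungapped 8-mer (which stands for itself and its reverse complement) is scored by the PBM enrichment score (E-score), a modified Wilcoxon-Mann-Whitney statistic from -0.5 to +0.5, computed with the Universal PBM Analysis Suite. Scale: above 0.35 generally sequence-specific binding.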

Sequence	PBM E-score
ATATTGAT	0.39
TATTTTAA	0.26
TTACCTAA	0.156
ATGGCCTG	-0.16
AACACAAC	0.116
CCACTACC	-0.149
AAATTACG	0.111
CAGTAATC	-0.0846
GCTGCAGA	-0.101
AAGGAAAT	0.185
CGAAGAAC	0.145
TCACTACA	0.243
AACACTCA	0.13
GGGATATA	0.158
GTAACCAC	-0.255
ACGTCAGG	-0.168
CGGAAATC	0.067
CAGATAAA	0.194
AAATCGCT	-0.173
ATTAAAAA	0.297
CGTCTGGC	0.0541
CTAGCGAG	-0.177
CTGTTCTA	-0.094
ATATATCC	0.372
TAGAATAA	0.205

Sequence	PBM E-score
CTCTAGGC	-0.153
AGGAATAC	-0.131
AGCCCAGC	-0.2
CGGACACA	-0.152
GAAAATAA	0.304
ATTTGTTC	0.44
TACAAACA	0.29
GACTCCCA	-0.305
ATAAAATC	0.226
ATTTCTTA	0.195
TCTTATAA	0.0725
ACAATAAA	0.14
AGGATTAG	0.161
GATCGAGC	-0.00942
AAAATTTT	0.293
ACAGAAGA	0.0639
AATCGTCA	-0.0213
AAAAAGTC	0.22
CCGCGCGG	0.104
CATCGAGC	-0.0235
ATAATAGA	0.223
TAGGAATA	0.194
AAACTCCG	0.17
CGTCCCTC	-0.217
ACAAATTA	0.328

Sequence	PBM E-score
TTGATAAA	0.368
AAATTAAC	0.251
ATTTCCTG	0.3
AACGACAA	0.175
CTAATCTC	-0.0112
GGACCGAA	0.061
CGGCTATA	-0.0713
GGGATTAA	0.411
ATAATATG	0.273
AATAATAT	0.388
CGCCAGAG	-0.045
ACTGCTAC	0.0898
CTCATTAA	0.23
AATTTTAT	0.331
AAAATACA	0.254
CAGCGAAC	0.0498
CAAAAAAG	0.261
ATAGTAAC	0.116
CCAGAGCA	-0.0441
AATCCTAA	0.0561
AGAACGTA	0.0159
CGAAATAA	0.264
AATACATC	0.297
ATTAATCA	0.26
ATTATCCA	0.341

Sequence	PBM E-score
CGATACAA	0.165
CATCGTAC	0.0156
CAATAATG	0.137
TGAATAAA	0.195
GCTGCCCA	-0.153
AAATTGAA	0.127
ACGGAAAG	0.0247
ATTGAGTC	-0.0117
CTAAACAA	0.112
GCGGAATA	0.293
CAATAATA	0.292
AGGATTAT	0.306
GCTACAAC	0.0399
AATGTGAA	0.313
GGGGAAAA	0.208
AAATAAAT	0.298
ATAAAGAA	0.291
ACTATTCG	0.177
CATAGTTC	-0.0864
AATTTCTC	0.299
AGATGAAC	0.131
GATAAATC	0.304
AGATTAAA	0.295
TATTTACA	0.21
GGGAATAA	0.355

Sequence	PBM E-score
CATAACGG	0.0155
TATAATAA	0.318
GGGCTGAA	0.0197
GACACTAC	-0.0871
GTATTTAA	0.267
AACTAATC	0.192
ATTGATGG	0.213
CGAGGTAA	-0.0143
GGAAATTA	0.264
ATTAATGC	0.22
TCGTCCAA	0.0311
TATATTCA	0.303
AGCTAAGG	-0.119
AGTTGTTC	0.337
TAGGAAAA	0.229
ATTTTTAG	0.179
CCAGGGCA	-0.266
AAATAACT	0.294
CAGTTATC	-0.0111
AGCCACCA	0.0237
ACAAATTG	0.0817
CTGAACTA	0.037
CGGATATC	0.0386
CGTAGATA	0.0341
AAAAACCG	0.134

Sequence	PBM E-score
CCTTGGGA	0.021
TATGTCAA	0.318
GAATAATA	0.395
CGAGAGCA	-0.0204
ATTATCGG	0.0549
GCCGGTTA	-0.0903
GCATACTA	0.0596
CTTAAATA	0.114
CCACGCTC	-0.126
GCATAGCA	0.0192
ATTGATCA	0.051
GTCTAATA	0.0847
CGCGAAGC	0.0254
AATTTCGA	0.0715
ATCGAATC	0.0745
AACAAACG	0.183
GAGTTTTA	0.146
ACCGACCT	-0.172
ATCGTTTC	0.184
GGGATAAA	0.317
AATAAATA	0.378
ACGCACAC	0.157
CGGTGACG	-0.0845
GGCTACCA	-0.203
AAAATATT	0.364

Sequence	PBM E-score
AAAACTAT	0.217
AAATTTGT	0.303
CGGGGAAA	0.212
AATTCCGA	0.296
CTAAATGC	0.0943
ATAGTAAT	0.346
CAGCCTAG	0.0256
ACAATAAT	0.341
CGGAGAAG	-0.166
CTCAATGC	-0.0435
ACCGCACT	-0.0787
ACATGTTG	0.244
CAAGCGTA	0.093
GGCCATTA	0.0667
GCTATTCC	-0.0267
CAATGAGG	-0.14
GCAAATTA	0.106
CCCATCCA	-0.158
GATATTGA	0.177
AACAGTGA	-0.0153
AAATAGTG	0.292
CAGGTAGA	-0.138
AATGATCT	0.157
GATTAACC	0.195
TAAGATAA	-0.0896

Sequence	PBM E-score
AATCACCA	0.295
CAGATTAA	0.291
CATCTCAA	0.119
CATTTATC	0.278
ATGCGTGG	-0.346
AATAGGAA	0.29
TTACAAAA	0.268
ACTGACGA	-0.0835
TCAAGAAA	0.291
AATCTTAC	0.137
AAATTTTA	0.171
CAAATAAA	0.2
AATTTTTC	0.31
CGGGGCAC	-0.319
AGAGGAAT	-0.012
AGAACAAC	0.0473
CGGCTCAA	0.103
GGGAATAC	-0.0369
CACTTGTC	-0.0719
CGGATATA	0.345
GAAAATTA	0.331
GGCATAAA	0.167
ATTTTCAG	0.148
GAATAAAA	0.207
ATAATCGG	0.162

Sequence	PBM E-score
CGTATTTC	0.0631
GGGAACAA	0.381
CCTAAAAG	-0.226
AGTCCAAC	-0.12
ATAAAAAA	0.164
AGATCGAG	0.0958
ACCTTTTG	-0.0505
GAACTTCC	0.16
GGCTAGGA	-0.106
AGAAATAC	0.104
AATGCATA	0.126
CAACAATC	0.256
CTCTATCA	-0.0434
GGGGGAAA	-0.124
TCTATTAA	0.292
ACTGGATG	-0.0668
AAAATCCA	0.339
AGAAATAA	0.36
AGAATTTC	0.0968
CCGCTAAA	-0.117
ACAAAGTA	0.3
AAAATAGC	-0.0427
ATTGTTTC	0.199
ATAATTGG	0.157
CCTCCAAG	-0.176

Sequence	PBM E-score
ATTATGTC	0.17
AATTTAGG	0.229
CATGCGAG	-0.217
AAATTTTC	0.258
GACATTTA	-0.045
AGTAATTA	0.232
AAATAAGA	0.16
AATAGTGC	0.123
GGGAAGAA	0.256
CATTCTGG	-0.15
GGTATACA	0.00479
CAGTGATA	0.0511
GTTCAGCA	-0.0295
GTATAATA	0.207
AATAACCG	-0.0165
ATGCGACA	0.0689
AGCAGGAA	0.0849
GGCTCTAC	-0.185
ATTCTGGC	-0.217
ATAATGAG	0.0777
GTCCAGAA	-0.051
CTACTAAC	0.222
AGCAAGCC	-0.126
TATATATA	0.28
CTGTGTTA	-0.00531

Sequence	PBM E-score
AGATTATG	0.148
AAATTCCA	0.258
ATTATTCA	0.231
ACTCCCCT	-0.002
GAACAATA	0.412
TAGTTGAA	0.307
CAGCCGTC	-0.0893
CTAATAAA	0.28
AGGAAGAA	0.36
GCCGGAAC	0.205
AATAGTGG	0.0387
GAATTATC	0.305
CGAATAAA	0.145
AACATAAT	0.295
TAGGAGGA	0.0316
GAAATAAA	0.247
CGAAAATA	0.23
AGCCTATA	0.0186
CGGAGAAA	0.39
GACTAATC	0.0103
CCAGGAAC	-0.103
GGAAAAGA	0.0452
CGCTCTAA	-0.0524
ACAGCTAG	-0.105
TATCACAA	0.18

Sequence	PBM E-score
TAATTTAA	0.343
GTGTAAAC	-0.00524
AATTCACT	0.249
AAAATTAC	0.22
CTATTTTC	0.284
CGTGGTTA	-0.0128
GAATCGCC	-0.138
CCGGAAAC	0.14
GTTAAGGA	0.121
AAAAATAT	0.349
CGTTCTAC	0.00885
CGAGACCA	-0.0425
ATTTTTGC	0.308
GGGGAATA	-0.0146
CCGGGTCG	-0.279
CTGCGTGA	0.0319
GATCTATA	0.157
ATAAACAA	0.326
ATTACAAA	0.318
CACGACAA	-0.0495
AACTTGAC	-0.0113
CAGTTTGA	0.206
CGCCAGAA	0.043
CTTAACAC	0.112
GTAATGGA	0.163

Sequence	PBM E-score
GTCTTTGA	-0.0431
AGGGGAAG	-0.272
CAATAAAA	0.225
ATGCCCGA	-0.106
CTGTAGGA	0.0305
AGTACCGG	-0.182
CATATTTC	0.213
AAATATGG	0.12
ACGGAAAT	0.313
AGGTCTTG	-0.128
ACCACCGC	-0.197
ATGAACTC	0.0731
CACCGTGG	-0.311
AATCTTCC	0.411
AACAAGTT	0.188
GCCAGTAC	-0.0841
CAGGCAAC	-0.0967
AAATTCCG	0.309
GGCAGCCA	-0.0547
ACAAAAAA	0.18
AGTCTGTC	-0.0266
ATTGTTTA	0.296
CTATATCC	0.159
AAATAACG	0.232
GGAAGAAA	0.34

Sequence	PBM E-score
ATAGGTAG	0.0525
ACGAATAA	0.0842
CTAATAGA	0.06
ACGAATAC	0.0881
AGTGCTTA	-0.00926
CATTCTAA	0.165
GTAGGACA	0.012
CTATTTCC	0.276
GTTGCAAA	0.231
GCGCTCTA	-0.159
GTCATTAA	0.203
AGAAGAAC	0.171
GAGATTAA	0.182
AGAGCGTC	-0.081
AATAATTG	0.256
AAATTTGG	0.0261
GGCGTGAC	-0.141
AGTGGACA	0.0894
AGAATAAC	0.141
TACACTAA	0.0217
